Source: PubChem (Buhrlage Lab, Dana-Farber Cancer Institute and Novartis Institutes for BioMedical Research (Cambridge, Mass))
Only some compounds are listed: those with a hit (about 13% of all), similar ones and a draw of the others.
USP17 inh – inhibitors of human USP17 deubiquitinase; inhibition, % at 50 µM; purified USP17, Ub-rhodamine cleavage fluorescence, 3 h; hit rate 6.5% among 47,000; AID 1645855; A8MUK1
USP28 inh – human USP28 deubiquitinase inhibition; Q96RU2; purified USP28, Ub-rhodamine cleavage fluorescence, 30 min; inhibition, % at 25 µM; hit rate 3% among 47,000; AID 1645857
USP30 block – human USP30 deubiquitinase inhibition; Q70CQ3; purified USP30, Ub-rhodamine cleavage fluorescence; inhibition, % at 25 µM; hit rate 5.3% among 47,000; AID 1645860
Target sequence (Q70CQ3 whole entry, looked up): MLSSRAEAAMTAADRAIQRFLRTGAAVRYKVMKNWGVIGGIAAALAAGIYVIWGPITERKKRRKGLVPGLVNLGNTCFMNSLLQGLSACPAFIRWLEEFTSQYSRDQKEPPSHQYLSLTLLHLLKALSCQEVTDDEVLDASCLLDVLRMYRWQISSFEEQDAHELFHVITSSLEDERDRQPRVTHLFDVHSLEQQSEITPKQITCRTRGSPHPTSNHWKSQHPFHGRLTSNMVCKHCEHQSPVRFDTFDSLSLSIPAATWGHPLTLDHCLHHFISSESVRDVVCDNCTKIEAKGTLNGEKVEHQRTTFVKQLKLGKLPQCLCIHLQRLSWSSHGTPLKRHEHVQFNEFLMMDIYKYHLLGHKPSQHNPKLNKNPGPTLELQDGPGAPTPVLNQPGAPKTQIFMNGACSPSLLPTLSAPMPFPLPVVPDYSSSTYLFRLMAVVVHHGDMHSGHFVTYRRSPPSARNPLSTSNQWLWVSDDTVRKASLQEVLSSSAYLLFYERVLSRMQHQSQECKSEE
USP8 block – inhibitors of human USP8 deubiquitinase; purified USP8, Ub-rhodamine cleavage fluorescence, 30 min; P40818; inhibition, % at 20 µM; AID 1645853; hit rate 4.2% among 47,000
Large screens that a line does not name were inactive. Rule as the data show it: active = inhibition above about 30%; inactive = the rest.

O=C(CN1C(=O)CCCc2cc(S(=O)(=O)N3CCCC3)ccc21)N1CCCCC1	none
O=C(Nc1ccc2[nH]c(=O)[nH]c2c1)c1cc2c(=O)n3ccccc3nc2s1	none
COc1ccc(NC(=O)CS(=O)(=O)c2[nH]c(-c3ccccc3)nc2-c2ccc(C)cc2)cc1	none
CCOc1ccc2[nH]c(=O)c(CN(C(=O)c3cccs3)C3CCCC3)cc2c1	USP17 inh 66
COc1ccccc1N1CCN(C(=O)CSc2cc(=O)n(C)c3ccccc23)CC1	USP30 block 32.0
CSc1ncc(C(=O)Nc2ccc(Cc3ccncc3)cc2)c(C)n1	none
COCCCNC(=O)c1ccc(-c2ccc(N3CCCCC3)nc2)cc1	USP8 block 36.9
COc1ccccc1NC(=O)CSC1=NC2(CCCCC2)Nc2ccccc21	USP17 inh 54, USP8 block 84
Cc1ccnc(NC(=O)c2ccn(COc3ccc(F)cc3)n2)c1	USP30 block 40.0
O=C(Cn1c(N2CCC(Cc3ccccc3)CC2)nc2ccccc21)c1ccccc1	USP30 block 42
O=C(c1cccs1)[C@@H]1[C@@H](C(=O)c2ccc3c(c2)OCO3)[C@]2(C(=O)Nc3ccccc32)[C@H]2C=Cc3ccccc3N12	USP8 block 37.6
CCOc1ccccc1-c1cc(NC(=O)c2cc3ccc4cccnc4c3[nH]2)on1	USP17 inh 67.8, USP30 block 88.2, USP8 block 69.1
Cc1ccc(S(=O)(=O)N(Cc2nnc(-c3ccc([N+](=O)[O-])cc3)o2)c2ccccc2)cc1	none
COC(=O)C(Cc1ccccc1)NC(=O)CSc1nc2ccc(Cl)cc2[nH]1 (stereo unspecified)	USP8 block 42.6
CC(=O)N1CCCc2cc(S(=O)(=O)N(C)C(C)CCc3ccco3)ccc21 (stereo unspecified)	none
CCCCCCCCCC(CCCCCCCCCC(=O)O)O[C@H]1O[C@@H](COC(C)=O)[C@H](O)[C@@H](O)[C@H]1OC(=O)CC(=O)O (stereo partly specified)	USP17 inh 42, USP28 inh 41, USP30 block 53
COc1ccc(NC(=O)CCc2nc3ccccc3c(=O)[nH]2)cc1	none
COc1cc(NC(=O)Cc2cn3ccccc3n2)cc(OC)c1	none
Cc1ccc(-c2nnn(CC(=O)N(c3ccccc3C)C(C(=O)NC3CCCC3)c3ccncc3)n2)o1 (stereo unspecified)	USP17 inh 41
CC(C)NC(=O)NC1CC2(CCN(Cc3ccc(O)cc3)CC2)Oc2ccccc21 (stereo unspecified)	none
O=C(CCc1nnc2n(Cc3ccccc3)c(=O)c3ccccc3n12)NCc1ccc2c(c1)OCO2	USP17 inh 39.2, USP8 block 39.3
CCCCc1nc2sc3c(NCCN4CCOCC4)ncnc3c2c2c1CCC2	USP28 inh 82.9
CC(C)=CCC/C(C)=C/CC/C(C)=C/Cc1c(C)cc(O)cc1O	USP17 inh 38.7, USP28 inh 32.2
Cc1ccc(-c2nnn(CC(=O)N(c3ccc(C4CCCCC4)cc3)C(C(=O)NC3CCCCC3)c3ccc(F)cc3)n2)o1 (stereo unspecified)	USP17 inh 33
N#Cc1ccccc1COC(=O)c1ccc2ccccc2n1	USP28 inh 62
Cc1cc(-c2cnc(NCc3cccc(F)c3)nc2-c2ccco2)on1	USP17 inh 40.9
CC(C)c1nc2sc3c(N4CCN(CCO)CC4)ncnc3c2c2c1COC(C)(C)C2	none
Cc1cc(NC(=O)Cn2c(=O)n(CCCC(=O)NC3CCCC3)c(=O)c3cc(Cl)ccc32)n[nH]1	none
CC1CCN(C(=O)CN2CCC3(CCC2=O)CNC(=O)c2ccccc2O3)CC1 (stereo unspecified)	none
Cc1ccc(-c2nc3c(c(SCC(=O)c4ccccc4)n2)COC(C)(C)C3)cc1	none
CC(=O)c1ccc(N2CCN(C(=O)c3sc(N4CCCC4=O)nc3C(C)C)CC2)cc1	none
Cc1ccc(C(=O)NCc2noc(Cc3ccccc3)n2)c(C)c1	none
CCc1nn2c(S(=O)(=O)N3CCCCCC3)c(C)nc2s1	none
Cc1cc2nc(Oc3cccc(Cl)c3)c3ccccc3n2n1	USP17 inh 61.9
Cc1ccc(-c2nc(-c3ccccc3)c(S(=O)(=O)CC(=O)Nc3ccc(F)c(Cl)c3)[nH]2)cc1	USP30 block 44
O=C1Cc2cc(S(=O)(=O)Nc3ccc(F)cc3)cc3c2N1CCC3	none
Cc1nnc(-c2c(C)[nH]c(C)c2S(=O)(=O)NC2CCCC2)o1	none
O=C(COC(=O)c1ccc(Cl)s1)c1ccc2[nH]c(=O)[nH]c2c1	USP17 inh 42, USP8 block 32
